Compound activity from PubChem.
Compounds with a hit are over-represented: about 19% of the library has one in this group of screens.
TDP1 cell noCPT – qHTS for Inhibitors of human tyrosyl-DNA phosphodiesterase 1 (TDP1): qHTS in cells in absence of CPT | DT40 Tdp1-/- hTDP1 cells, no CPT, ATP luminescence, 48 h | Potency, µM (top dose mostly 46.2 µM), for the others: at the top dose activity change, negative = growth inhibition, hits mostly inhibitors | hit rate 15% among 420,000 | AID 686978, 2013; also: potency is read from the fitted curve at half-maximal effect; % is scaled to controls: 0 for no effect and ±100 for the full control effect; nearly all actives have a fitted effect of over 55% in size
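Chicken DT40 Tdp1-/- cells complemented with human TDP1, screened without camptothecin (DMSO vehicle only), 400 cells/well. Compounds pin-transferred, cells incubated at 37 °C for at least 48 hr. Growth read as ATP-dependent luminescence (CellTiter-Glo, 30 min at RT).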
SW480 rereplic – A quantitative high throughput screen for small molecules that induce DNA re-replication in SW480 colon adenocarcinoma cells; SW480 DNA re-replication, Hoechst DNA content imaging, 48 h; Potency, µM (doses to about 46.1 µM), without a hit: top-dose re-replication activation, actives largely listed as activators; hit rate 1.8% among 340,000; also: potency is read from the fitted curve at half-maximal effect; % of control where 0% means no effect; nearly all actives have a fitted effect of over 55% in size
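Readout is total intensity of Hoechst-stained nuclei, excited at 405 nm and collected at 500-530 nm. Compound treatment lasted 48 hr at 37 C in 5% CO2 before staining.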
DT40 TDP1 CPT – qHTS for Inhibitors of human tyrosyl-DNA phosphodiesterase 1 (TDP1): qHTS in cells in presence of CPT; chicken DT40 Tdp1-/-;hTDP1 cells + 20 nM CPT, ATP luminescence, 48 h; Potency, µM (doses to about 46.2 µM), for the others: at the top dose activity change, negative = growth inhibition, hits mostly inhibitors; hit rate 12% among 420,000; AID 686979, 2013; also: potency is read from the fitted curve at half-maximal effect; % is scaled to controls: 0 for no effect and ±100 for the full control effect; nearly all actives have a fitted effect of over 55% in size
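Cell growth measured by CellTiter-Glo luminescence after a minimum 48 h, 37 C compound exposure with 20 nM CPT in Tdp1-knockout DT40 cells stably expressing hTDP1, seeded 400/well; qHTS titration format.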
BCR signal inh – qHTS Assay to Find Inhibitors of Chronic Active B-Cell Receptor Signaling. ABC-DLBCL IkBa-CBG/CBR reporter, luminescence ratio, 4 h. Potency, µM (highest dose often 46.1 µM), inactives show top-dose activity change, negative = inhibition, hits mostly inhibitors. hit rate 0.05% among 340,000; active = well fitted inhibition curve with a large enough effect in the signal ratio, with a control signal flat, not every such curve was filed as active; inconclusive = small, poorly fitted or top-dose-only effect, or effect the other way, or a change in a side signal; the % refers to the signal ratio;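 also: potency is read from the fitted curve at half-maximal effect; plate controls were basal doxycycline-induced cells for no effect and cells given 10 µM MG132 for full effect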
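Compounds up to 46 uM were incubated four hours with TMD8 cells whose green CBG68 luciferase is fused to IkappaBalpha; red CBR luminescence normalised the signal, and concentration-effect curves were fitted to fusion, red and ratio data.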
MCF10A rereplic – A quantitative high throughput screen for small molecules that induce DNA re-replication in MCF 10a normal breast cells | MCF 10A DNA re-replication, Hoechst nuclear intensity, 48 h | Potency, µM (titrated, usually from 46.1 µM), for inactives: top-dose activity, positive = re-replication, actives largely listed as activators | hit rate 2.9% among 350,000 | AID 624296, 2012; also: potency is read from the fitted curve at half-maximal effect; % of control where 0% means no effect; nearly all actives have a fitted effect of over 50% in size
IL-1B inflam inh – qHTS for Inhibitors of Inflammasome Signaling: IL-1-beta AlphaLISA Primary Screen; THP-1 LPS/ATP IL-1B secretion, AlphaLISA, 16 h; stronger effect = lower value; activity change, % at 57.5 µM; hit rate 4.7% among 360,000; in the data active = activity change below about -50%; inconclusive = mostly about -30% to -49%; also: % is scaled to controls: 0 for no effect and ±100 for the full control effect
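Secreted IL-1B measured by AlphaLISA bead assay after 16 h compound exposure of THP-1 cells; compounds (final up to 57.5 uM) added 1 h before LPS (250 ng/mL) and ATP (1.25 mM) stimulation; lower signal means less secretion.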
* hit, by the source's call; ? = inconclusive; nt = not tested or not shown; [ ] = remark or other dose. Unless noted, calls follow the shape of the dose curve; as a rule, active = well fitted curve in the direction sought with a large enough effect; inconclusive = small, poorly fitted or top-dose-only effect, or another doubt; inactive = no such curve, though single readings can be large; an effect the other way counts as inactive or inconclusive.

SMILES	TDP1 cell noCPT	SW480 rereplic	DT40 TDP1 CPT	BCR signal inh	MCF10A rereplic	IL-1B inflam inh
COc1cc2c(cc1OC)C(c1c(Cl)cccc1Cl)=NCC2	0.23µM*	nt	0.26µM*	nt	nt	9
COc1ccc2c(c1)-c1nc(-n3ncc(C(=O)NC[C@@H]4CCCN5CCCC[C@H]45)c3C)ncc1CC2	9.2µM*	nt	?	nt	nt	nt
O=c1[nH]c2ccc(Cl)cc2c(-c2ccccc2)c1N1CCOCC1	-6%	?	-22%	14%	?	0
COCCN1Cc2cc3cc(C)ccc3nc2SC1=Nc1ccc(OC)cc1	?	?	?	-2%	12%	-53*
Cc1cc(C(=O)OCC(=O)c2cccs2)ccc1[N+](=O)[O-]	-14%	-19%	-17%	?	-18%	3
NC(=O)c1ccc(N2CCN(c3ccccc3O)CC2)c([N+](=O)[O-])c1	?	-5%	-22%	-1%	0%	13
CSc1ccccc1OCc1cc(C(=O)NC(C)c2cnn(C)c2)no1 (configuration not stated)	?	6%	?	?	-2%	-16
Cn1cnc(S(=O)(=O)NC2CCN(Cc3c(F)cccc3Cl)CC2)c1	22%	-1%	7%	-1%	13%	20
COC(=O)c1ccc(-c2ccc(OC)c([C@H]3[C@H]4C=CC[C@@H](C)[C@@H]4C(=O)N3Cc3ccccc3)c2)cc1	6.5µM*	?	5.8µM*	?	6%	49
COc1ccc(OCC(=O)Nc2c(C(=O)N3CCN(c4ccccc4)CC3)oc3ccccc23)cc1	-10%	nt	?	nt	nt	nt
Cc1cccc(OCC(=O)Nc2c(C(=O)N3CCN(c4ccccc4F)CC3)oc3ccccc23)c1	18µM*	nt	?	nt	nt	nt
CCOC(=O)c1nc(Nc2ccc(C(=O)OCC(C)C)cc2)c2ccccc2n1	6.5µM*	nt	6.5µM*	nt	nt	nt
O=[N+]([O-])c1cc2c(cc1C=Nc1ccccc1)OCO2	-29%	19%	?	0%	10%	-2
CN(C)C(CNc1ccc(S(C)(=O)=O)cc1[N+](=O)[O-])Cc1ccccc1 (configuration not stated)	-23%	0%	0%	19%	-1%	-20
COc1cccc(CSc2nc3n(n2)C(c2ccccc2C)C(C(=O)Nc2ccccc2OC)=C(C)N3)c1 (configuration not stated)	?	nt	?	-10%	nt	nt
COc1cc(OC)cc(C(=O)Nc2cccc(-c3ccc4nncn4n3)c2)c1	nt	nt	nt	1%	nt	nt
CCOC(=O)c1c(COc2ccccc2)oc2ccc(O)cc12	-15%	-8%	0%	?	-3%	18
O=C(Nc1ccc(S(=O)(=O)N2CCN(Cc3ccccc3)CC2)cc1)c1cnccn1	5.2µM*	-3%	9.2µM*	-5%	4%	0
Cc1cccc(CS(=O)(=O)c2ncc(Cl)c(C(=O)NCc3ccccc3)n2)c1	2.6µM*	?	3.3µM*	?	13µM*	-97*
CCN(C(=O)COC(=O)CCCOc1ccc(Cl)cc1C)c1c(N)n(Cc2ccccc2)c(=O)[nH]c1=O	16µM*	2%	15µM*	nt	?	4
CCOc1ccccc1C1CC(c2ccc(F)cc2)Nc2nc(N)nn21 (configuration not stated)	?	-1%	1.2µM*	0%	-2%	1
Cn1c(=O)c2c(nc(NCCCN3CCOCC3)n2Cc2cccc(Cl)c2)n(C)c1=O	?	-3%	?	2%	3%	-6
COc1ccc(Br)cc1CN1CCCC(C(=O)N2CCCCCC2)C1 (configuration not stated)	23µM*	-2%	?	0%	?	-57*
COc1cc(OC)c(C2C=CC(=O)CC2)c(OC)c1 (configuration not stated)	-24%	nt	4%	nt	nt	?
CCCn1c(N)c(N(CCOC)C(=O)c2cccc(S(=O)(=O)N3CCCc4ccccc43)c2)c(=O)[nH]c1=O	?	0%	?	-8%	-2%	6
SMILES	TDP1 cell noCPT	SW480 rereplic	DT40 TDP1 CPT	BCR signal inh	MCF10A rereplic	IL-1B inflam inh
CCC(OC(=O)CCc1nc2ccccc2[nH]c1=O)C(=O)c1ccccc1 (configuration not stated)	?	2%	?	?	3%	7
CCOC(=O)C(=O)N(C)c1c(CC)nc2c(OCc3cccc(OC)c3)cccn12	-10%	nt	-11%	nt	nt	16
CCOC(=O)c1nc(NCc2cccc(OC)c2)c2ccccc2n1	16µM*	-4%	?	0%	4%	20
Cc1cc(O)cc(O)c1C=NCc1ccco1	-13%	5%	2%	15%	?	-10
Cc1ccc(NC(=S)Nc2cccnc2)c(S(=O)(=O)N2CCCCC2)c1	16µM*	-6%	23µM*	1%	?	-4
CCC(=O)N1CCCC(C)(C(=O)NS(=O)(=O)c2cccs2)C1 (configuration not stated)	10%	nt	18%	nt	nt	-3
OCCCNc1ncnc2scc(-c3ccc(Cl)cc3)c12	21µM*	-7%	?	-15%	2%	-20
O=C(NCC1COc2ccccc2O1)c1cccc(S(=O)(=O)N2CCOCC2)c1 (configuration not stated)	-21%	-1%	?	1%	2%	-5
CCN(CC)c1ccc(C=NCCc2ccc(S(N)(=O)=O)cc2)cc1	-2%	-1%	1%	1%	-1%	10
Clc1cnc(N/N=C/c2cccs2)c(Cl)c1	?	1%[9.22 µM]	-15%	?	0%	-9
CCC(=O)OC1CC(C)N(C(=O)c2ccccc2)c2ccc(C)cc21 (configuration not stated)	14µM*	-7%[9.22 µM]	11µM*	?	-17%	-6
CN1CCN(c2ccc(C(=O)c3ccc(Br)cc3)cc2[N+](=O)[O-])CC1	15µM*	?	?	-1%	1%	-220*
O=C1NCCc2c1[nH]c1ccccc21	-5%	-3%	-1%	-9%	5%	-11
Cc1[nH]c2ccccc2c1CCN(Cc1cccs1)C(=S)Nc1ccccc1	?	-5%	?	?	0%	-20
